The values below come from PubChem BioAssay (Tox21).

Records with an inconclusive call do not appear. Entries that show only a call come without a potency. The source made the active and inactive calls. Calls follow the shape of the dose curve; as a rule, active = well fitted cell-killing curve with a large enough effect in the repeat runs; inconclusive = weak or mixed curves, or effect the other way; inactive = flat fitted curve, though single readings scatter.
Potency is read from the fitted curve at half-maximal effect.

This experiment in a line: qHTS assay to identify small molecule agonists of the constitutive androstane receptor (CAR) signaling pathway - cell viability counter screen (AID 1224836). Also: nearly all actives have a fitted effect of over 45% in size. The conditions noted are these: HepG2-CYP2B6-hCAR viability, CellTiter-Fluor, 23 h, PK11195 added to every well; series mostly up to 92.4 µM. From the text: U.S. Tox21 Program National Center for Advancing Translational Sciences [NCATS] NIH Chemical Genomics Center [NCGC] U.S. Environmental Protection Agency [EPA] National Institutes of Environmental Health Sciences [NIEHS] National Toxicology Program [NTP] U.S. Food and Drug Administration [FDA] Tox21 Assay Overview: The constitutive androstane receptor (CAR) is a nuclear receptor which regulates multiple drug metabolizing enzymes (DMEs) and transporters. Activating CAR will generally increase the transcription and subsequent translation of CYP2B6 and CYP3A4. These two DMEs represent about 50% of the drug metabolizing potential in the body. […] Recently, there have also been studies performed indicating CARs role in energy metabolism and cancer therapy. Therefore, inducing CARs activity could have a potential effect on diabetes and cancer. Identifying environmental toxins and compounds which modulate CAR, through the use of the Tox21 10K compound collection, will be an important step in determining the toxicity and potential therapeutic effects these factors will have on the human body. To differentiate true CAR agonists from cytotoxic substances, the assay is multiplexed with a cell viability assay.
Tox21 Assay Protocol Summary: A double-stable (hCAR and CYP2B6-2.2kb) transfected cell line, derived from human hepatoma (HepG2) cells, was utilized for the duration of the quantitative high-throughput screens. The HepG2-CYP2B6-hCAR cells were dispensed at 2500 cells/4 uL/well in 1536-well white solid bottom plates using a Multidrop Combi. After the assay plates were incubated at 37 C/5% CO2 for 4 hrs, 23 nL of compounds at 15 concentrations (from 5-48 columns) or positive control (from 1 to 4 columns) were transferred to the assay plates using a Pintool station. One uL of PK11195 (final concentration = 0.75 uM) was added, using a Flying Reagent Dispenser, inside each well. After a 23 hr incubation period at 37 C/5% CO2, 1 uL of CellTiter-Fluor reagent was added into each well of the assay plates using a Flying Reagent Dispenser. The fluorescence intensity in the plates was then measured using a ViewLux plate reader.
Regarding `CC(C)(C)NCC(O)COc1cccc2c1C[C@H](O)[C@H](O)C2` (stereo not given in full), the Potency entry was “inactive”.

As for `O=C(O)c1ccc(O)cc1O`, the Potency result is “inactive”.

On to `O=C(O)CCCc1c[nH]c2ccccc12`, for which the Potency entry was “inactive”.

As for `CSCC[C@H](NC(=O)[C@H](Cc1c[nH]c2ccccc12)NC(=O)CCNC(=O)OC(C)(C)C)C(=O)N[C@@H](CC(=O)O)C(=O)N[C@@H](Cc1ccccc1)C(N)=O`, the Potency entry is “inactive”.

As for `CCO[Si](C)(CCCOCC1CO1)OCC` (stereo not given), the Potency result is “inactive”.

As for `COC(CC(C)CCCC(C)(C)O)OC` (stereo not given), the Potency result was “inactive”.

On to `CC1CCCO1` (stereo not given), for which the Potency result is “inactive”.

For `Cc1ccc2nc(N)[nH]c(=O)c2c1Sc1ccncc1`, the Potency entry is “inactive”.

Take `Nc1cccc2c(N)cccc12`: the Potency was 24.3 µM (active).

Turning to `BrC(Br)C(Br)Br`, the Potency result is “inactive”.

Consider `CNc1c2c(nn1C)CCCC2`, for which the Potency entry was “inactive”.

As to `Cc1cccc2sc(N)nc12`, the Potency entry is “inactive”.

For `C=C(C)C(=O)OCCC(F)(F)C(F)(F)C(F)(F)C(F)(F)C(F)(F)C(F)(F)F`, the Potency result was “inactive”.

As to `COc1cc(S(=O)(=O)Nc2ccccc2)c(OC)cc1N`, the Potency result was “inactive”.

For the compound `CC(CO)(CO)C(=O)O`, the Potency entry is “inactive”.

`ClC1=C(Cl)C1(Cl)Cl`: the Potency result is “inactive”.

As for `CCCCCCCC/C=C/C(=O)O`, the Potency entry is “inactive”.

With `CC(C)COC(=O)COc1cc(Cl)c(Cl)cc1Cl`, the Potency entry was “inactive”.

On to `CC(=O)N[C@@H](Cc1ccc(O)cc1)C(=O)O`, for which the Potency result is “inactive”.

As for `CC(=O)OCC1=C(C(=O)O)N2C(=O)[C@@H](NC(=O)CSc3ccncc3)[C@H]2SC1`, the Potency result was “inactive”.

Take `CC(C)c1ccc(C#N)cc1`: the Potency result was “inactive”.

Regarding `c1ccc(CCCc2ccncc2)cc1`, the Potency result was “inactive”.

For the compound `CSSc1ccoc1C`, the Potency result was “inactive”.

As for `O=C(O)/C=C/c1ccc(O)c(O)c1`, the Potency entry is “inactive”.

For the compound `NC(=O)c1ccccc1[N+](=O)[O-]`, the Potency entry was “inactive”.

Consider `CCN(CC)c1cccc(O)c1`, for which the Potency result was “inactive”.

As for `O=C1CC[C@@H](C(=O)O)N1`, the Potency entry is “inactive”.

Turning to `OCC(CO)n1cnc(-c2ccc(F)cc2)c1-c1ccnc(Oc2ccccc2)n1`, the Potency entry was “inactive”.

As to `CCOC(=O)c1c(N)sc2c1CCN(Cc1ccccc1)C2`, the Potency entry is “inactive”.

For `CCNc1nc(N)nc(Cl)n1`, the Potency entry is “inactive”.

Take `CC[C@H]1OC(=O)[C@H](C)[C@@H](O[C@H]2C[C@@](C)(OC)[C@@H](O)[C@H](C)O2)[C@H](C)[C@@H](O[C@@H]2O[C@H](C)C[C@H](N(C)C)[C@H]2O)[C@](C)(O)C[C@@H](C)CN(C)[C@H](C)[C@@H](O)[C@]1(C)O`: the Potency result was “inactive”.

`NC(=O)CCCCC(N)=O`: the Potency entry is “inactive”.

For `CC(=O)OCC(C)C`, the Potency result was “inactive”.

`CCOCCC(=O)OCC`: the Potency entry was “inactive”.

As to `CC(CN(CCN(CC(C)OCCO)CC(C)OCCO)CC(C)OCCO)OCCO` (stereo not given), the Potency result is “inactive”.

`CC(C)C(=O)OCCOc1ccccc1`: the Potency entry was “inactive”.

For the compound `CN1CCCN(C(c2ccccc2)c2ccc(Cl)cc2)CC1` (stereo not given), the Potency is 26.6 µM (active).

In the case of `Cc1cc(CCCOc2c(C)cc(-c3noc(C(F)(F)F)n3)cc2C)on1`, the Potency result is “inactive”.

Consider `O=C(C(=O)c1ccco1)c1ccco1`, for which the Potency entry is “inactive”.

Turning to `O=C(O)c1cccc(C[C@@H]2COc3ccc(OCc4nc5cc(F)ccc5s4)cc3[C@@H]2O)c1`, the Potency result was “inactive”.
